# Sampled rows, rich in hits. Any-hit rate of the full collection: about 2.5%.
# Marburg entry inh: qHTS for inhibitors of binding or entry into cells for Marburg Virus | actives 1.8% (n = 300,000) | Potency, µM (doses to about 37.8 µM), for inactives: at the highest dose activity change, negative = inhibition, usual class: inhibitors | Marburg virus pseudotyped entry inhibition, cell reporter; calls by dose curve; tested in HEK293 cells
# VACV mCherry inh: qHTS for Stage-Specific Inhibitors of Vaccinia Orthopoxvirus: mCherry Reporter Primary qHTS; Vaccinia virus mCherry reporter infection, fluorescence; Potency, µM (titrated, usually from 36.5 µM), for inactives: top-dose activity change, negative = inhibition, hits mostly inhibitors; actives 0.63% (n = 310,000); calls by dose curve; tested in A549 cells; further: nearly all actives have a fitted effect of over 35% in size
# LASV entry inh: qHTS for Inhibitors of binding or entry into cells for Lassa Virus; Lassa virus pseudotype entry inhibition, cell reporter; Potency, µM (titrated, usually from 37.9 µM), inactives show at the highest dose activity change, negative = inhibition, actives largely listed as inhibitors; actives 1.2% (n = 300,000); calls by dose curve; tested in HEK293 cells; further: nearly all actives have a fitted effect of over 50% in size
# Vaccinia Venus: qHTS for Stage-Specific Inhibitors of Vaccinia Orthopoxvirus: Venus Reporter Primary qHTS; Vaccinia virus Venus reporter expression, fluorescence; Potency, µM (top dose mostly 36.5 µM), without a hit: at the top dose activity change, negative = inhibition, hits mostly inhibitors; actives 0.46% (n = 330,000); calls by dose curve; tested in A549 cells; further: nearly all actives have a fitted effect of over 30% in size
# Starred values were filed as active, the others as inactive; i = inactive; ? = inconclusive; · = no result shown; ! = not active in a repeat; [ ] = dose if it differs, or a comment. On the % scale 0 is the no-effect control and ±100 the full control effect; potency means the concentration at half of the fitted maximal effect.
SMILES,Marburg entry inh,VACV mCherry inh,LASV entry inh,Vaccinia Venus
C#CCOCCOCCOCCNc1nc(N2CCN(C(=O)CCCCCCCCCCNC(=O)Cn3cc(CCCCCN)nn3)CC2)nc(N2CCN(C(=O)CCCCCCCCCCNC(=O)[C@@H]([C@H](C)O)n3cc(C)nn3)CC2)n1,·,?,·,10µM*
CN1CCc2cccc3c2C1Cc1ccc(O)c(O)c1-3 (stereo not drawn),15.8µM*!,-14.2%,-0.2%,-14.0%
O=C(c1ccco1)N1CCN(c2ncnc3c2[nH]c2ccc(Br)cc23)CC1,?,·,?,-26.5%
O=C(C1CCCN(S(=O)(=O)c2cccc3nsnc23)C1)N1CCN(c2ccccc2Cl)CC1 (stereo not drawn),3.98µM*,-27.9%,?,-15.9%
COc1cccc([C@H]2Oc3ccc(OC)cc3/C(=N\OCC[C@@H]3C=C[C@H](OC(C)=O)[C@@H](COC(C)=O)O3)[C@@H]2O)c1,-24.0%[14.2 µM],·,·,·
C=CCOc1ccc(C[C@H](N)C(=O)NC[C@H]2O[C@@H](n3cnc4c(N)ncnc43)[C@H](O)[C@@H]2O)cc1,·,i,·,-3.6%
Cc1c(C(=O)NCc2ccccc2Cl)sc2ncnc(NCC3CCCO3)c12 (stereo not drawn),·,-7.0%,·,13.2%
CCN1/C(=C\C=C\C2=[N+](CC)c3ccccc3C2(C)C)C(C)(C)c2ccccc21,0.708µM*,·,0.794µM*,·
O=C(Nc1nc(-c2ccccc2)c(-c2ccccc2)o1)c1ccc(F)cc1,10µM*,?,-10.8%,?
COc1ccc(N2C(=O)[C@@H]3C[C@H]2CN3Cc2ccc3nccnc3c2)cc1Cl,·,-17.0%,·,-10.5%
COc1ccc(C2CC(=O)N3C(=C2C#N)SCC3(O)c2ccccc2)cc1 (stereo not drawn),-27.9%,·,-8.7%,·
CCN1CCc2c(sc(NC(=O)c3ccc(S(=O)(=O)N(CC)c4ccccc4)cc3)c2C(N)=O)C1,?,?,?,11.2µM*
COc1cc2c(NC3CCN(C)CC3)nc(N3CCCN(C)CC3)nc2cc1OCC1CCCCN1 (stereo not drawn),·,5.01µM*,·,15.8µM*
CC(=O)OCC(=O)C1CCC2C3CCC4=CC(=O)C=CC4(C)C3CCC12C (stereo not drawn),3.6%,-0.2%,0.8%,-21.1%
Cc1cc(-c2ccnc(-n3ncc(C(=O)NCC4COCCO4)c3C3CC3)n2)c(C)s1 (stereo not drawn),·,-9.1%,·,-20.8%
Cc1c(N/N=C(\C#N)C(=O)c2ccc(Cl)cc2)c(=O)n(-c2ccccc2)n1C,4.11µM*,11.2µM*,?,?
COc1ccc(CN2CCOc3ccc(CN4CCC(Oc5cccnc5)CC4)cc3C2)cc1C,·,-26.2%,·,-9.8%
C/C(=N\NC(=O)c1ccc(F)cc1)c1ccc(N2CCOCC2)cc1,?,-9.3%,4.2%[46.1 µM],-15.6%
COc1ccc(-c2[nH]ncc2/C=C(/C#N)C(=O)NC2CCCCCC2)cc1,10µM*,?,?,?
CCOc1cc(NC(=S)NCC2CCCO2)c(OCC)cc1NC(=O)c1cccc(C)c1 (stereo not drawn),1.64µM*,·,?,·
CCN(CC)c1ccc(NC2=C(Cl)C(=O)c3ccccc3C2=O)cc1,3.98µM*,?,5.62µM*,?
CCC(=O)c1ccc2c(c1)N(CCCN(C)C)c1ccccc1S2,20.6µM*,?,?,-26.4%
N.N.N.N.N.N.N.N.N.N.N.N.N.N.O.O.[Ru+4].[Ru+5].[Ru+5],?,·,-26.2%,·
CC(=O)OC[C@H]1O[C@H](CCON=C(C)CCN2CCCCc3nc(C)c(C)cc32)C=C[C@H]1OC(C)=O,16.2%[14.2 µM],·,·,·
COc1cccc(CN2C(=O)NC(C)(C3CCN(Cc4cnn(C)c4C)CC3)C2=O)c1OC (stereo not drawn),·,i,·,-10.1%
SMILES,Marburg entry inh,VACV mCherry inh,LASV entry inh,Vaccinia Venus
O=C(Nc1cccc(-c2cccc(Cl)c2)c1)C1CCN(Cc2ccccn2)CC1,?,?,10µM*,-27.4%
COc1ccc(NS(=O)(=O)c2ccc(N/N=C(\C)c3ccncc3)c([N+](=O)[O-])c2)cc1,6.31µM*,?,11.6µM*,?
CNC(=S)NNC(=O)c1sccc1OCc1ccc(Cl)cc1Cl,-7.2%,·,?,·
CC1=CC(C)(C)n2c(O)c(N=NC(N)=S)c3cccc1c32,?,·,-18.0%,·
COC(=O)c1c[nH]c2c1-c1cc(C(=O)OCc3ccccc3)n(S(=O)(=O)c3ccc(C)cc3)c1C(=O)C2=O,-15.9%,?,?,2.24µM*
COc1ccc2[nH]c(=O)c(CN(Cc3ccco3)C(c3nnnn3Cc3ccccc3)C(C)C)cc2c1 (stereo not drawn),13µM*,·,?,·
COc1ccc(C2(CNC(=O)c3ccc(Br)o3)CCOCC2)cc1,0.2%,·,3.1%,-1.2%
Cc1ccc2ncc(C)c(/C=C/c3ccc(N(C)C)cc3)c2c1,·,-25.7%,·,-17.4%
COc1cccc(O[C@H]2C=C[C@@H](c3ccccc3)O[C@H]2CO)c1,4.1%[14.2 µM],·,·,·
Cc1ccc2c(CC(=O)N3CCOc4ccc(CN5CCOCC5)cc4C3)cc(=O)oc2c1,·,-11.8%,·,-5.7%
Cc1ccc(C)c2c(C)ccnc12,·,-10.6%,·,-7.6%
CC(C)n1cnc2c(Nc3ccc(F)c(Cl)c3)nc(NCCO)nc21,·,10µM*,·,?
Cc1ccc(/C=N/n2c(-c3ccc(Cl)cc3)n[nH]c2=S)s1,?,i,?,1.8%
CCN1CCCC1CNC(=O)c1cnn(-c2ncc(C)c(-c3ccc(F)cc3)n2)c1C(C)C (stereo not drawn),·,-10.7%,·,-2.9%
COc1cc2ncn(-c3cc(OCCc4ccccc4)c(C(N)=O)s3)c2cc1OC,·,·,17.7µM*,·
COc1ccc(/C=C(/NC(=O)c2ccco2)C(=O)NCc2ccco2)cc1OC,-2.7%,-9.4%,20.1%,-9.9%
O=C(NCc1ccccc1Cl)c1cccc2c1C(=O)c1ccc(-c3ccc(OC(F)(F)F)cc3)cc1S2(=O)=O,·,?,·,10µM*
COc1ccc(NS(=O)(=O)c2cccc(C(=O)NCC3(N4CCCCC4)CCCCC3)c2)cc1,?,i,19.1%,-14.6%
CN(C)c1ccc(/C=C/C=C2/C=Cc3ccccc32)cc1,·,1.1%,·,-12.6%
O=C(N/N=C1\CCc2ccccc21)c1ccccc1O,5.01µM*,-18.4%,?,-14.1%
O=C1C=C(NCCc2cc(Br)c(O)c(Br)c2)C(=O)c2ncccc21,?,?,2.82µM*,?
COc1ccc2[nH]c3c(c2c1)CCN1C(=O)C(CC(=O)NC/C=C(\C)CCC=C(C)C)C[C@H](C(=O)N2CCOCC2)[C@@]31CCC1CCCC1 (stereo partly drawn),-3.5%,10µM*,·,?
O=C1C=C2C=C[C@@H]3C[C@@]2(O1)[C@H]1CCCCN31,·,?,·,14.1µM*
C[C@H]1CC[C@H]2C(=O)NC[C@H](O)CN2[C@H]1c1ccc(Br)cc1,-9.5%[14.2 µM],·,·,·
O=C(c1cnn(-c2nccc(-c3ccco3)n2)c1C1CC1)N1CCCCC1c1cccnc1 (stereo not drawn),·,-0.1%,·,2.5%
SMILES,Marburg entry inh,VACV mCherry inh,LASV entry inh,Vaccinia Venus
CSCC[C@H](NC(=O)OC(C)(C)C)C(=O)N/N=C/c1cccc2nccnc12,0.8%,-10.4%,2.1%,-5.0%
C/C(=N\Nc1ccc(S(=O)(=O)Nc2ccc(Cl)cc2)cc1[N+](=O)[O-])c1ccc(N2CCOCC2)cc1,30.2%,i,-0.2%,-20.2%
CC(=O)Nc1cccc(-c2csc(Nc3ccc(C)cn3)n2)c1,?,?,1.78µM*,?
CC[C@@]12C=C(C=Cc3ccccc3)[C@](CC)(C1)[C@H](c1ccccc1)CC2=O,4.3%[14.2 µM],·,·,·
COc1cccc(-c2nc(-c3ccccc3)no2)c1,?,i,14.1µM*,-9.8%
CC(C)C(=O)c1cn(Cc2ccccc2C#N)c2ccccc12,?,·,-23.1%,-5.2%

# Screening data deposited in PubChem BioAssay by National Center for Advancing Translational Sciences (NCATS).
